# Rows were chosen to be rich in hits. Some 3.8% of all compounds tested hit in one or more screens of this group.
# NALP1 inh: NALP1 inflammasome inhibitors in reconstituted yeast, colorimetric, S. cerevisiae, triplicate retest. inhibition, % at 10 µM. actives 0.61% (n = 280,000). S. cerevisiae NALP1/ASC/caspase-1 growth, X-gal OD620, 72 h; in the data active = inhibition mostly above about 24%, no sharp cut-off; inactive = mostly below about 32%
# p-CIP stab down: p/CIP-EGFP fusion destabilizers, primary screen, fluorescence, F442A cells. 16 h. decrease of EGFP signal, % at 10 µM. actives 0.01% (n = 290,000). AID 1984, 2009;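 active = EGFP signal decrease of at least 30% at 10 µM or well 3 SD below plate mean, unless failing retest; inactive = the rest, including hits failing retest or dose response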
# Target sequence (Q05BA5 1-1403): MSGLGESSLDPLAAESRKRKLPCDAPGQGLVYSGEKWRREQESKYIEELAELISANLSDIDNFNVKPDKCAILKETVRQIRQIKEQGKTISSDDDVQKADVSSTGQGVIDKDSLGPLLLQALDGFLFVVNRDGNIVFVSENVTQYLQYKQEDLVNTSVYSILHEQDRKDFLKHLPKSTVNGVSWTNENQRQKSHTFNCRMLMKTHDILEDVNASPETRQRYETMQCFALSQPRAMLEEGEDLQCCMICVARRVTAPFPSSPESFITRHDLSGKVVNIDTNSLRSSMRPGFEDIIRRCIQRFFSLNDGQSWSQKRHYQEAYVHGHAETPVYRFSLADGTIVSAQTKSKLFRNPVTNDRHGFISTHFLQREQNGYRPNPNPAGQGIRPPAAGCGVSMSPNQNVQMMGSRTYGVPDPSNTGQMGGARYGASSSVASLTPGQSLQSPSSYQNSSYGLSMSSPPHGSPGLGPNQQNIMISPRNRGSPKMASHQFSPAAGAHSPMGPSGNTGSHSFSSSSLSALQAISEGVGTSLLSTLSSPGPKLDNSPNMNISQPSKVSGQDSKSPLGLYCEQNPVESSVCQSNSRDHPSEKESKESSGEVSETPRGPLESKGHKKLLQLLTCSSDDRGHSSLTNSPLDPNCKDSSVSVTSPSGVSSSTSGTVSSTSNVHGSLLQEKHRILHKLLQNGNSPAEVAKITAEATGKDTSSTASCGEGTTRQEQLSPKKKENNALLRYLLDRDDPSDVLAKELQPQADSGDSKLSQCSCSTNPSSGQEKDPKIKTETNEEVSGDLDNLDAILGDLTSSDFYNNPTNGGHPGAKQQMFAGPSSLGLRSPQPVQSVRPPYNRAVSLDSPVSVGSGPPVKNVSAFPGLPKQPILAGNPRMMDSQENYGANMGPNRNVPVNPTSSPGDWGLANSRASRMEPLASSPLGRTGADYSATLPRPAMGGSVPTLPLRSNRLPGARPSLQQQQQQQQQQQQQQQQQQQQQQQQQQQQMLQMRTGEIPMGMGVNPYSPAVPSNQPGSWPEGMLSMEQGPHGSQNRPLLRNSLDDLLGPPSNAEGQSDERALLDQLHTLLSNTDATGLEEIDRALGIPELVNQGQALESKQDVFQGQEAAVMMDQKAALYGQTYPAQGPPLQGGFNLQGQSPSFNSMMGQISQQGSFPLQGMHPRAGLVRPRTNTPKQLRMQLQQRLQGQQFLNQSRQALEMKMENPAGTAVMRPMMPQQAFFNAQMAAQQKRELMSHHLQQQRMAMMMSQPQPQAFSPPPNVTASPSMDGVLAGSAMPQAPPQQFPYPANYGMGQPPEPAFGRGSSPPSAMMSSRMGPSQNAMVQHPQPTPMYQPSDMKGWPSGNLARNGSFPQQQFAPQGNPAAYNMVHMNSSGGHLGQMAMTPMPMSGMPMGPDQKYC
# HSF1 inh: HSF1 inhibitors in luciferase reporter cells, primary screen, cell-based, NIH3T3, luminescence | NIH3T3-HGL HSE-luciferase, MG132-induced, luminescence 8 h; stronger effect = lower value | activity change, negative = inhibition, % at 7.5 µM (by protocol) | actives 0.77% (n = 300,000) | AID 2098, 2009;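 active = more than half of replicate wells show activity change below -50%, luminescence cut by over half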;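 also: luciferase reports HSF-1 transcriptional activity via heat shock element; 0% = median of DMSO wells and -100% = zero luminescence signal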
# HSF1 activator: HSF-1 activators, primary screen, NIH3T3-HGL cells, MG132 stress, luminescence, single point. NIH3T3-HGL HSF-1 luciferase reporter, 8 h; 100% = twice DMSO control signal. activation, % at 9 µM. actives 1.7% (n = 300,000). AID 504408, 2011;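 active = mean replicate activation of at least 50% with a set share of replicates each reaching 50%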;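 also: 0% = median of the neutral control wells and 100% = twice that signal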
# HSP90 inh: HSP90 inhibitors, primary screen, cell lysate, luminescence. inhibition, % at 5.6 µM. actives 0.91% (n = 290,000). Rabbit reticulocyte lysate, luciferase refolding luminescence, 3 h. AID 1789, 2009. Heat shock protein HSP 90 (rabbit reticulocyte lysate; luciferase refolding);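 active = inhibition above the screen-wide mean plus 3 SD, computed separately per campaign, cut at about 16% in these data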;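 also: 0% = DMSO wells and 100% = 60 µM geldanamycin wells; inhibitors lower the luminescence because luciferase stays unfolded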
# Hsp70 activator: Hsp70 transcriptional activators, primary screen, cell-based, HeLa, Hsp70 promoter luciferase, luminescence, 10 µM. HeLa Hsp70 promoter luciferase reporter; scaled: vehicle 0, proteasome-inhibitor control 100%. activation, % at 10 µM. actives 0.04% (n = 200,000);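 active = activation above the mean across all tested compounds plus 3 SD, cutoff set per campaign, cut at about 5.5% in these data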;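 also: 100% = MG132 at 30 µM as the positive control and 0% = DMSO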
# * hit, by the source's call; ? = inconclusive; . = no result shown; ! = a repeat was not active.
SMILES,NALP1 inh,p-CIP stab down,HSF1 inh,HSF1 activator,HSP90 inh,Hsp70 activator
N/C(=N\OC(=O)c1ccc(Cl)cc1Cl)c1ccccc1,8,95,?,-59,16,1
C=CCc1ccc(OCc2ccc(C(=O)Nc3ccc(NC(C)=O)cc3)o2)c(OC)c1,16,-1,27,57*,2,.
Cc1ccc(C(=O)OCC(=O)c2ccccc2)cc1,-2,-1,8,40,6,.
CCc1ccc(OCC(=O)OC2CCS(=O)(=O)C2)cc1 (stereo not drawn),25*,-8,-8,11,2,0
Cc1csc(SCC(=O)NC(C)C2CC3CCC2C3)n1 (stereo not drawn),.,.,0,-3,.,.
COc1ccc(/C=N/NC(=O)c2ccncc2)c(C(=O)O)c1OC,.,3,-1,-4,0,.
CCOC(=O)c1c(C)oc2c1cc(O)c1ccccc12,0,-20,37,58*,0,0
CCOc1cc(/C=N/O)ccc1OCc1ccc(C)cc1,40,-1,38,33,-4,0
Cc1ccc(OCC(=O)O/N=C(\N)c2ccccn2)cc1C,-3,-21,62,108*,2,.
CCCCc1c(C)c(C#N)c2nc3ccccc3n2c1NCCN(C)C,34*,1,3,22,4,.
COCC1CCN(Cc2nc(-c3cccs3)no2)C1 (stereo not drawn),9,-3,8,9,3,0
Cn1cc(S(=O)(=O)Nc2ccc3c(c2)OCCO3)cn1,7,-6,-62*,-67,3,0
CC1CCN(S(=O)(=O)c2ccc3c(c2)N(CC(=O)NCCCN2CCCCC2C)C(=O)CS3)CC1 (stereo not drawn),20,-7,-2,-7,-7,.
CCOC(=O)c1[nH]ncc1CN1CCCC(C(=O)c2cc(Cl)ccc2OC)C1 (stereo not drawn),33*,-10,5,-6,-4,0
CCOC(=O)c1ccc(N2Cc3ccccc3C2=NC(=O)c2cccc([N+](=O)[O-])c2)cc1,.,.,30,68*,.,.
COc1cc(CC(=O)OCC(=O)N2CCCCC2)cc(OC)c1OC,16,-4,-14,3,-5,.
O=C(O)C[C@H]1c2ccc(C(F)(F)F)cc2S(=O)(=O)N1Cc1ccccc1,.,.,-4,-15,.,.
O=S(=O)(Nc1c(S(=O)(=O)c2ccccc2)c2nc3ccccc3nc2n1C1CCCCC1)c1ccccc1,5,12,-3,6,-1,0
COc1ccc(-c2nn(-c3ccccc3)cc2/C=N/N2C(=O)CSC2=S)cc1,-3,-4,38,76*,0,0
O=C(Nc1ccc2c(c1)OCCO2)N1CCN(c2ccc(F)cc2)CC1,25,-7,-58*,-60,3,0
CS(=O)(=O)c1ncc(Cl)c(C(=O)Nc2ccc(OC(F)F)cc2)n1,6,-23,-91*,-91,-1,.
Cc1ccc(N/C=C/c2onc(C)c2[N+](=O)[O-])cc1,.,-30,0,10,-10,.
C(=C\n1nnc2ccccc21)/c1ccc[nH]1,.,.,-7,7,.,.
COC(=O)c1ccccc1NC(=O)c1cccs1,24,-10,2,-9,1,0
Cc1ccc(S(=O)(=O)CCC(=O)Nc2cc(Cl)ccc2-n2cncn2)cc1,.,.,-1,1,.,.
Cc1cc(Cl)ccc1Oc1ncc(-c2ccc(Cl)cc2)cn1,2,-8,2,-6,0,0
Nc1nc(CSc2nc3ccccc3s2)nc(Nc2ccccc2)n1,15,-26,31,58*,1,0
Clc1ccc(-c2cnc(Oc3ccccc3)nc2)cc1,39*,5,16,38,-7,0
Clc1ccc2ccc3cccnc3c2n1,6,-18,-1,-4,0,.
O=C(CC1NCCNC1=O)Nc1ccc([N+](=O)[O-])cc1 (stereo not drawn),32*,0,2,-8,0,0

# Screening data from PubChem BioAssay.
